# Source: ChEMBL document CHEMBL3988442, “University of Dundee, Small-Polar-MMV Screening Library” (2021)
# In all, about 48,000 compounds went through this assay and about 13,000 (27%) showed an effect of 50% or more. The list shows a part of the results.
# Tested on: Wolbachia pipientis
# Assay: Anti-Wolbachia Cell-Based Screen
# Format: functional
# Design: scale not given: in the data most compounds retested in dose-response had high values
# Settings: 5 µM
row,SMILES,Percent Effect [%]
1,O=C(NCc1ccco1)[C@H]1C[C@@H]2CCN(c3cccc(F)c3)C[C@H]2O1.O=C(O)C(F)(F)F,104.2
2,CN(C)C1CCN(C(=O)CCc2cc(Br)cs2)CC1,1.097
3,C[C@@H]1CN(Cc2cccnc2)C[C@]12CCN(CCN1CCCC1)C2=O.O=C(O)C(F)(F)F.O=C(O)C(F)(F)F.O=C(O)C(F)(F)F,95.13
4,CN(CCc1ccncc1)C(=O)C1CSCN1C(=O)C1CCCC1 (centres undefined),-15.81
5,COC(=O)c1ccc2ccn(CC3CCNC3)c(=O)c2c1 (centres undefined),-6.108
6,Cc1cccc2ncnc(N3CCOC(C)C3)c12 (centres undefined),0.1008
7,Cc1ccsc1C(=O)N1Cc2ncn(C)c2C(COCC2CC2)C1.O=C(O)C(F)(F)F (centres undefined),46.58
8,O=C(NC1CCCC1)[C@H]1C[C@H]2OCC[C@H]2N(Cc2ccoc2)C1.O=C(O)C(F)(F)F,13.19
9,O=C(COC1CCCC1)N1CCC(C(O)c2ccc(F)cc2)CC1 (centres undefined),6.854
10,CN(C)CCOCc1cncc2c1CCN(C(=O)C1CCOCC1)C2.O=C(O)C(F)(F)F.O=C(O)C(F)(F)F,112.9
11,CCc1csc(C2CCCN(C(=O)c3ccc(OC)nn3)C2)n1 (centres undefined),3.799
12,CCn1ccnc1CN1CCCn2nc(CNC(=O)C3CCC3)cc2C1,17.11
13,CC(C)n1cnc2c(N3CCCC3)nc(C3CCNCC3)cc21.Cl.Cl,-3.823
14,O=c1c(-c2ccnc(NC3CCOCC3)n2)cnc2sc(Cl)cn12,-8.128
15,CN1CCN(Cc2ccccc2CNC(=O)c2ccc(Cl)cc2F)CC1,-10.17
16,CCN1C(=O)C(C)(C)c2cc(NC(=O)c3ccco3)ccc21,-4.693
17,CC(C)c1nnc2n1CC(CNCc1ccncc1)CC2 (centres undefined),-13.6
18,O=C(NCc1cn2cccnc2n1)C1CC(=O)N(Cc2ccccn2)C1 (centres undefined),-14.07
19,O=C(O)C(F)(F)F.O=C(O)C(F)(F)F.O=C(O)C(F)(F)F.c1ccc(CN2Cc3[nH]nc(COc4cccnc4)c3C2)nc1,6.723
20,COc1ccc(CN)c(OC(F)F)c1.Cl,-5.611
21,COC(=O)C1CCCCN1C(=O)c1ccccc1F (centres undefined),1.901
22,Cc1cc(C)nc(N2CCN(Cc3nccn3C)CC2)n1.O=CO,104.1
23,O=C(NCC1COCc2c(-c3cccnc3)nnn2C1)c1cccs1.O=C(O)C(F)(F)F (centres undefined),-12.79
24,CN1CCC(Oc2ccc(-n3ccnc3-c3ccncc3)cc2)CC1,114.7
25,O=C(CC1CCCC1)N1CCCC1c1nc(O)cc(-c2ccccn2)n1 (centres undefined),-10.15

row,SMILES,Percent Effect [%]
1,O=C(c1ccnn1-c1ccc2ccccn12)N1CCCC1,84.68
2,CO[C@H]1CCN(S(=O)(=O)c2cccs2)[C@H]1Cc1ccncc1,-16.22
3,Cc1noc(COCC(=O)N2CCCC(c3nccs3)C2)n1 (centres undefined),-1.591
4,COC(=O)[C@@H]1CN(S(=O)(=O)c2ccccc2)CCN1S(C)(=O)=O,-4.195
5,COc1ncc(NC(=O)c2ccco2)c(OC)n1,4.719
6,O=C(NCc1nnc2n1CCC2)N(Cc1ccco1)C1CC1,0.3443
7,CN1CCN(C[C@H]2CC[C@@H](Cc3ccc(CN4CCCC4)cc3)O2)CC1,-1.169
8,Cl.NCc1cc(-c2ccccc2)n2nccc2n1,106.1
9,Cc1cc(C2CCCN(C(=O)CN3CCN(C)CC3)C2)n[nH]1 (centres undefined),0.3099
10,CCc1noc(CN(C)CCC(=O)Nc2ccc(Cl)cc2)n1,-6.397
11,O=C(c1ccc[nH]1)N1C[C@H](OCc2ccccn2)[C@H]2COC[C@H]21,111.2
12,O=c1[nH]c(-c2ccc(F)c(F)c2)nc2c1CCNC2,-21.65
13,c1cc(CN2CCCC2)cc(-n2ccnc2-c2ccncc2)c1,-6.612
14,CCOc1c(Br)cc(CNCCc2nnc3n2CCCCC3)cc1OC.Cl,15.42
15,COC(C)(C)C(=O)N1CCC(c2cc(CN(C)C)n(C)n2)CC1.Cl,119.7
16,CCc1cccc(C)c1NC(=O)C1CC(=O)N(Cc2ccccn2)C1 (centres undefined),16.74
17,CCc1nc(C)sc1CN1CC[C@@](O)(C2CCOCC2)[C@H](C)C1,107.2
18,CC(C)c1noc(CN2CCN(C(=O)c3ccncc3F)CC2)n1,113.2
19,O=c1[nH]nc2c(S(=O)(=O)N3CCCC3)cccn12,132.4
20,Cc1nnc([C@H]2C[C@H]3OCC[C@H]3N(S(=O)(=O)C3CC3)C2)o1,7.121
21,CNC(=O)[C@@H]1C[C@H](n2cc(-c3ccc(Cl)cc3)nn2)CN1,104.7
22,COCC1CC2(CCN(C(=O)c3ccc(OC)c(Cl)c3)CC2)CO1 (centres undefined),1.634
23,O=C(CCc1ccccc1)N1CCCCC1Cn1cccn1 (centres undefined),99.73
24,CN1CCCN(c2cnn(Cc3ccc(C(C)(C)C)cc3)c(=O)c2)CC1,10.83
25,c1ccc(C2CN(c3ncnc4[nH]cnc34)CCO2)cc1 (centres undefined),11.05

row,SMILES,Percent Effect [%]
1,COCC(=O)N1CCC(c2nc3ccc(N4CCCC4)cn3n2)CC1.O=C(O)C(F)(F)F,-11.72
2,Cc1nn(C)c(N(C)C)c1CNCc1ccc(Cn2cccn2)cc1,10.8
3,Cc1cn2c(n1)CCC(NC(=O)c1csc(C(C)C)n1)C2 (centres undefined),134.7
4,CN1CCCC(CNC(=O)N2CCN(Cc3ccon3)CC2)C1 (centres undefined),-11.04
5,CCN(C)C(=O)c1ccnn1-c1ccc2ccccn12,-2.565
6,CC(C)S(=O)(=O)N1CCCC(c2nccn2Cc2cccnc2)C1 (centres undefined),-1.301
7,CN1CCO[C@H]2CN(S(=O)(=O)c3ccc(C#N)cc3)C[C@H]21.O=C(O)C(F)(F)F,-17.08
8,CC(C)(C)c1oc(C(N)=O)cc1CN1CCOC(C(F)(F)F)C1 (centres undefined),-3.878
9,CC(C)Nc1nc2c(s1)C(=O)CN(C(=O)NCCc1ccccc1)C2,113.9
10,CCc1nnc2n1CCN(C(=O)c1cnc(-c3cccs3)s1)C2,-0.7102
11,O=C(CCc1cccs1)N1CCCCC1Cn1cccn1 (centres undefined),8.16
12,CC(C)c1nnc(N2C[C@@H](CN(C)CCO)[C@@H](CO)C2)s1,-2.617
13,COC(=O)CC1CCN(C(=O)c2ccccc2-n2nnnc2C)CC1,87.7
14,CC(=O)NCC1CCCN(C(=O)Cc2c(C)noc2C)C1 (centres undefined),118.6
15,Clc1cccc2c3c([nH]c12)CCN(Cc1cc2n(n1)CCCNC2)C3,-3.179
16,CC(=O)N1CCCC(c2ccc3sc(N)nc3n2)C1 (centres undefined),125
17,Cc1ccc(CN2CCC3(CC(=O)N(c4cccc(F)c4)C3)C2)o1.O=C(O)C(F)(F)F (centres undefined),18.19
18,NCC1Cc2cc(-c3nccc(N4CCC(O)CC4)n3)cc(F)c2O1 (centres undefined),-9.833
19,Cc1ccc(CNC(=O)N2CCN(C(C)c3cccnc3)CC2)cn1 (centres undefined),-10.7
20,Cc1cccc(NC2CCN(C(=O)Nc3ccc(F)cc3C)CC2)n1,119.5
21,Cn1cc(CCNC(=O)NC2CCS(=O)(=O)C2)cn1 (centres undefined),-13.02
22,O=C(c1ccn(-c2cccc(F)c2)n1)N1CCN(CC2CC2)CC1,1.903
23,CCN1CC(C(=O)NCCCc2nc(C)c(C)s2)CC1=O (centres undefined),-10.95
24,CC(C)Nc1cccc(CNC(=O)N2CCC[C@@H]2CO)c1,-12.14
